Compounds with a hit are over-represented: about 18% of the library has one in this group of screens.
TGFb inhibitor – blocks TGF-b signaling; Potency, µM (top dose mostly 46.1 µM), inactives show at the top dose activity, negative = inhibition, most hits filed as inhibitors; AID 588855; HepG2 CAGA-GFP TGF-b/SMAD3 reporter, GFP fluorescence, 18 h; TGF-beta stimulated, 500 pg/mL final; 1.2% of 410,000 active; also: potency is read from the fitted curve at half-maximal effect; % is scaled to controls: 0 for no effect and ±100 for the full control effect; nearly all actives have a fitted effect of over 65% in size
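Inhibition was scored as loss of TGF-beta-induced (500 pg/mL final, 18 hours, 37 degrees C) GFP in HEPG2 cells carrying a CAGA-GFP reporter, in DMEM with 1% FBS. Well GFP was summed per cell; Activity was normalised to unstimulated and stimulated DMSO wells, then concentration-response fitting.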
TDP1 cell noCPT – qHTS for Inhibitors of human tyrosyl-DNA phosphodiesterase 1 (TDP1): qHTS in cells in absence of CPT; DT40 Tdp1-/- hTDP1 cells, no CPT, ATP luminescence, 48 h; 15% of 420,000 active; Potency, µM (highest dose often 46.2 µM), without a hit: top-dose activity change, negative = growth inhibition, actives largely listed as inhibitors; AID 686978, 2013; also: potency is read from the fitted curve at half-maximal effect; % is scaled to controls: 0 for no effect and ±100 for the full control effect; nearly all actives have a fitted effect of over 55% in size
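Readout: luminescence from CellTiter-Glo after 30 min in the dark at RT. Cells: DT40 Tdp1-/- with stable hTDP1, 400/well. Exposure: compounds alone, ≥48 hr, 37 °C.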
DT40 TDP1 CPT – growth inhibition of DT40 Tdp1-/-;hTDP1 cells with camptothecin (screen for TDP1 inhibitors); chicken DT40 Tdp1-/-;hTDP1 cells + 20 nM CPT, ATP luminescence, 48 h; Potency, µM (series often up to 46.2 µM), for inactives: top-dose activity change, negative = growth inhibition, most hits filed as inhibitors; 12% of 420,000 active; also: potency is read from the fitted curve at half-maximal effect; % is scaled to controls: 0 for no effect and ±100 for the full control effect; nearly all actives have a fitted effect of over 55% in size
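Cell growth measured by CellTiter-Glo luminescence after a minimum 48 h, 37 C compound exposure with 20 nM CPT in Tdp1-knockout DT40 cells stably expressing hTDP1, seeded 400/well; qHTS titration format.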
TDP1 block – inhibitors of human tyrosyl-DNA phosphodiesterase TDP1 | Q9NUW8 | AID 485290 | 0.28% of 350,000 active | recombinant TDP1, AlphaScreen DNA substrate cleavage | Potency, µM (series often up to 130 µM), for inactives: at the highest dose activity change, negative = inhibition, usual class: inhibitors; also: potency is read from the fitted curve at half-maximal effect; % is scaled to controls: 0 for no effect and ±100 for the full control effect; nearly all actives have a fitted effect of over 40% in size
Target sequence (Q9NUW8 whole entry, looked up): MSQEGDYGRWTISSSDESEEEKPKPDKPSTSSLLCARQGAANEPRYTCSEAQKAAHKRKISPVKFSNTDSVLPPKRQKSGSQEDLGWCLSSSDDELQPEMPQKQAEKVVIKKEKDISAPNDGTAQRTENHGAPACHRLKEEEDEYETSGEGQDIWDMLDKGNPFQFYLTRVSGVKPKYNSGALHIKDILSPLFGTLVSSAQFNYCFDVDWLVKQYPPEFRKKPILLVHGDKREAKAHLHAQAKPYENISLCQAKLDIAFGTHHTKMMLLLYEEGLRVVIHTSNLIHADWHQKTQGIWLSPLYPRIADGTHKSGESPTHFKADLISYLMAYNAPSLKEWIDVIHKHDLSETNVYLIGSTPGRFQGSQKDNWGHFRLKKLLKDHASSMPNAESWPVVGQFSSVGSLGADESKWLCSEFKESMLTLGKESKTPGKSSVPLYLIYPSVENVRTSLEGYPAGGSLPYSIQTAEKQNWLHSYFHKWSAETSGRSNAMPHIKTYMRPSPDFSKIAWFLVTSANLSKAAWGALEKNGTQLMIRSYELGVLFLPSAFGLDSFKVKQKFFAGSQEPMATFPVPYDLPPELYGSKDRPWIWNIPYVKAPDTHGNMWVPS
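Tdp1 1 nM final; 15 min RT w/ cpd; substrate 15 nM, 5 min; beads 10 ug/ml, 10 min; AlphaScreen read. Neg ctrl: no enzyme.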
IL-1B inflam inh – blocks inflammasome-driven IL-1 beta release | THP-1 LPS/ATP IL-1B secretion, AlphaLISA, 16 h; active compounds read low | activity change, % at 57.5 µM | 4.7% of 360,000 active; in the data active = activity change below about -50%; inconclusive = mostly about -30% to -49%; also: % is scaled to controls: 0 for no effect and ±100 for the full control effect
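Secreted IL-1B measured by AlphaLISA bead assay after 16 h compound exposure of THP-1 cells; compounds (final up to 57.5 uM) added 1 h before LPS (250 ng/mL) and ATP (1.25 mM) stimulation; lower signal means less secretion.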
HepG2 viability – kills HepG2 cells in TGF-b inhibitor counter-screen; HepG2 CAGA-GFP viability, ATP luminescence, 18 h; Potency, µM (series often up to 46.1 µM), without a hit: at the highest dose activity change, negative = cytotoxicity, usual class: cytotoxic; 0.76% of 410,000 active; AID 588856; also: potency is read from the fitted curve at half-maximal effect
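CellTiter-Glo luminescence gave cytotoxicity after 18 hours at 37 degrees C. The cells were HepG2 CAGA-GFP in 1% FBS DMEM, stimulated with 500 pg/mL TGF-beta after compound addition. %Activity was normalised to no-cell wells (complete cell-killing) and DMSO (no toxicity), and curves were fitted and classified.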
* marks the source's active call; other numbers are inactive results; i = inactive; ? = inconclusive; . = no result shown. Unless noted, calls follow the shape of the dose curve; as a rule, active = well fitted curve in the direction sought with a large enough effect; inconclusive = small, poorly fitted or top-dose-only effect, or another doubt; inactive = no such curve, though single readings can be large; an effect the other way counts as inactive or inconclusive.

SMILES	TGFb inhibitor	TDP1 cell noCPT	DT40 TDP1 CPT	TDP1 block	IL-1B inflam inh	HepG2 viability
COc1ccccc1C(=O)Nc1cc(-c2cccc(Br)c2)nn1-c1ccccc1	?	7.3µM*	15µM*	-3%	.	-15%
Cc1ccc(Cl)cc1NC(=S)NCCCSC1CCCCC1	11µM*	18µM*	?	8%	-101*	-45%
Cc1cc(C(=O)CN2C(=O)C3CC=CCC3C2=O)c(C)n1-c1ccccc1 (stereo not drawn)	-15%	23µM*	23µM*	6%	0	-23%
Cc1c(C(=O)NCc2cccnc2)oc2ccc(S(=O)(=O)N3CC(C)CC(C)C3)cc12 (stereo not drawn)	0%	-29%	?	3%	36	-27%
CN(C)c1ccc(CNc2ccccn2)cc1	-1%	?	-23%	.	-9	-6%
NNC(=O)c1sc(-c2ccccc2)cc1N	3%	?	?	-1%	-54*	1%
COc1cccc(Cn2c(Oc3ccccc3)nc3c2c(=O)n(C)c(=O)n3C)c1	-5%	?	-30%	1%	19	-27%
CC(C)CNc1ncnc2c1ncn2[C@H]1CN(Cc2cccs2)C[C@@H](CO)O1	38%	?	?	.	-4	1%
Cc1nc2c(-c3ccc(F)cc3)c(C)nn2c(C)c1CCC(=O)NCCN1CCOCC1	0%	-12%	-7%	1%	23	-12%
CCn1c(=O)cc(OCC(=O)N2CCN(c3ccc(OC)cc3)CC2)c2ccccc21	?	-92%	21µM*	3%	.	-28%
CN1/C(=C\C=N\O)C(C)(C)c2ccccc21	-18%	-25%	-29%	9%	22	-7%
O=C(NCCN1C(=O)S/C(=C/c2cccnc2)C1=O)c1ccc(S(=O)(=O)N2CCCC2)cc1	9%	?	-24%	.	26	-10%
Cc1cccc(C2NC(c3cccc(C)c3)C([N+](=O)[O-])C(C)(C)C2[N+](=O)[O-])c1 (stereo not drawn)	11%	16µM*	?	3%	-8	0%
CCOC(=O)c1oc2ccccc2c1NC(=O)c1cccc(OC)c1OC	21%	18µM*	16µM*	-3%	19	0%
CCc1cccc(NC(=O)Cn2c(=O)n(CCC(=O)NCc3ccccc3Cl)c(=O)c3sccc32)c1	0%	?	?	-2%	.	0%
CCCOC(=O)c1cccc(Nc2nc(CCC)cc(=O)[nH]2)c1	?	15µM*	16µM*	5%	.	-58%
Cc1c(CC(=O)NCc2ccccc2)c(=O)oc2c(C)c(O)ccc12	8%	13µM*	13µM*	2%	.	-14%
COc1ccc(-c2noc(-c3cc(C(C)C)[nH]n3)n2)cc1	?	18µM*	21µM*	3%	.	-50%
COc1cccc(NC(=O)c2cc3ccccc3o/c2=N\O)c1	-23%	13µM*	15µM*	.	?	-46%
Cc1sc2ncn(CC(=O)N3CCN(c4ccc(Cl)cc4)CC3)c(=O)c2c1S(=O)(=O)N1CCN(c2ncccn2)CC1	-30%	?	12µM*	6%	.	-12%
COCCN(C(=O)COC(=O)C1CC1)c1c(N)n(Cc2ccccc2)c(=O)[nH]c1=O	2%	-1%	-8%	4%	11	20%
Cc1cc(Br)ccc1NC(=O)C(NS(=O)(=O)c1cccs1)c1ccccc1 (stereo not drawn)	?	?	?	-4%	.	-19%
COc1cc(/C=C/c2onc(C)c2[N+](=O)[O-])cc(OC)c1OC	13%	-21%	7%	.	14	4%
COC(=O)c1ccc(C(NC(=O)OCc2ccccc2)/C(=C/[C@@H](C)C(=O)NCc2cc(C)n(C)n2)c2cccnc2)cc1 (stereo partly drawn)	.	.	.	3%	.	.
CCOC(=O)C1CCN(S(=O)(=O)c2c(Cl)ccc3nonc23)CC1	.	.	.	8%	.	.
SMILES	TGFb inhibitor	TDP1 cell noCPT	DT40 TDP1 CPT	TDP1 block	IL-1B inflam inh	HepG2 viability
S=C(NCCc1ccccc1)NC1CCCCCC1	26%	?	18µM*	0%	6	-31%
Cc1ccccc1NC(=S)NCCSc1ccc(Cl)cc1	0%	18µM*	?	0%	-82*	-6%
Clc1ccc(-c2nc3ccc(Br)cn3c2Cc2ccccc2)cc1	5%	21µM*	23µM*	.	18	-30%
COc1ccccc1N(C(=O)c1ccco1)C(C(=O)NC1CCCC1)c1ccc(N2CCOCC2)cc1 (stereo not drawn)	18%	8%	-25%	.	-5	7%
CCOC(=O)c1ccccc1NC(=O)Cc1c(C(=O)O)c(C)cn1C	15%	-12%	-7%	2%	.	-7%
S=C(NCc1ccco1)Nc1cc(Cl)c(Cl)cc1Cl	?	?	?	3%	-52*	-37%
CCCC(=O)Nc1ccc(NC(=O)c2ccccc2)nc1	0%	-11%	1%	.	-3	0%
O=C(NC1CCCCC1)C(c1ccc(C(F)(F)F)cc1)n1c(=O)c(-c2ccco2)nc2ccccc21 (stereo not drawn)	.	?	1.6µM*	.	-9	.
CCCNC(=O)C(Cc1ccc(Br)cc1)NC(=O)c1ccc(C#N)cc1 (stereo not drawn)	-16%	-16%	-25%	2%	0	-8%
COC(=O)c1c(-c2cccs2)csc1NC(=O)COc1ccc(C(C)(C)C)cc1	-10%	21µM*	15µM*	?	.	-10%
Cc1ccc2nc(-c3ccccc3)cc(C(=O)N(C)CC(=O)Nc3ccccc3Br)c2c1	5%	26µM*	?	0%	?	-11%
CCOC(=O)N1CCN(C(=O)C(=O)c2cn(CC(=O)N3CCCCCC3)c3ccccc23)CC1	3%	?	-7%	3%	i	-3%
NCCCC[C@H](NC(=O)[C@@H]1CCCN1C(=O)[C@@H]1CSSC[C@H](N)C(=O)N[C@@H](Cc2ccccc2)C(=O)N[C@@H](Cc2ccccc2)C(=O)N[C@@H](CCC(N)=O)C(=O)N[C@@H](CC(N)=O)C(=O)N1)C(=O)NCC(N)=O	.	-5%	-4%	.	.	.
Cc1ccc(NC(=O)CS(=O)(=O)c2nc(-c3ccc(C)cc3)cn2-c2ccc(C)cc2)cc1	-17%	15µM*	21µM*	9%	.	-17%
CCCn1c(SCC(=O)Nc2nnc(CC)s2)nc2c1c(=O)n(C)c(=O)n2C	.	.	.	-5%	.	.

Bioassay records (PubChem)
